Measurements taken from PubChem BioAssay (NCI).
About 79,000 compounds went through this panel and 15% of them were active in at least one assay; those are over-represented in the sample as a whole. The source made the active and inactive calls. Cut-off read from the data, not from the text of the source: active = growth inhibition above about 70%; inactive = the rest.

Columns and labels:
[1] = NCI Yeast Anticancer Drug Screen. Data for the wt1 strain (AID 149);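 note: 0% = growth of vehicle-treated wt1 cultures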; conditions: S. cerevisiae wt1 strain (SPY 50644) growth inhibition, stronger effect = higher value
How it was run: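 wt1 strain grown with compound or vehicle; inhibition taken from the growth difference.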

[2] = NCI Yeast Anticancer Drug Screen. Data for the rad50EPP+ strain (AID 151);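 note: 0% = growth of vehicle-treated control cultures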; conditions: S. cerevisiae rad50 mutant strain, stronger effect = higher value
How it was run: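 Strain rad50EPP+; compound exposure; % growth inhibition vs vehicle.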

[3] = NCI Yeast Anticancer Drug Screen. Data for the mgt1 strain (AID 153); conditions: S. cerevisiae mgt1 mutant growth inhibition, stronger effect = higher value
How it was run: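 Read-out: yeast growth inhibition vs vehicle control. Strain mgt1, drawn from a panel altered in DNA damage repair or cell cycle control.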

[4] = NCI Yeast Anticancer Drug Screen. Data for the rad50 strain (AID 155);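 note: 0% = growth of vehicle-only cultures of the same strain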; conditions: S. cerevisiae rad50 strain growth inhibition, stronger effect = higher value
How it was run: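 DNA repair mutant yeast, compound exposure, growth read-out; inhibition is taken relative to vehicle.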

[5] = NCI Yeast Anticancer Drug Screen. Data for the mec2-1 strain (AID 157); conditions: S. cerevisiae mec2-1 strain, stronger effect = higher value
How it was run: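 Cells of the genetically defined mec2-1 yeast strain are incubated with test compound. Inhibition of growth is calculated against vehicle-treated controls.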

[6] = NCI Yeast Anticancer Drug Screen. Data for the rad14 strain (AID 159);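 note: 0% = growth of vehicle-treated control cultures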; conditions: S. cerevisiae rad14 strain growth inhibition, stronger effect = higher value
How it was run: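 DNA repair-defective yeast, compound-exposed; % growth inhibition derived by comparison with vehicle-treated controls.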

[7] = NCI Yeast Anticancer Drug Screen. Data for the sgs1 mgt1 strain (AID 161);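 note: 0% = growth of cultures given vehicle only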; conditions: S. cerevisiae sgs1 mgt1 strain, stronger effect = higher value
How it was run: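 Inhibition of yeast growth, normalised to vehicle-treated controls, is reported for a strain bearing genetic alterations in DNA damage repair.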

[8] = NCI Yeast Anticancer Drug Screen. Data for the CLN2oe strain (AID 163);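 note: 0% = growth of vehicle-only control cultures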; conditions: S. cerevisiae CLN2oe strain, stronger effect = higher value
How it was run: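 Strain altered in cell-cycle control, incubated with compound; growth compared to solvent-treated controls.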

[9] = NCI Yeast Anticancer Drug Screen. Data for the bub3 strain (AID 167); conditions: S. cerevisiae bub3 mutant strain, stronger effect = higher value
How it was run: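 In this screen, a yeast mutant lacking normal mitotic checkpoint function is challenged with compound. Relative growth versus vehicle gives the inhibition value.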

[10] = NCI Yeast Anticancer Drug Screen. Data for the wt2 strain (AID 169);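 note: 0% = growth of vehicle-treated yeast cultures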; conditions: S. cerevisiae wt2 strain growth inhibition, stronger effect = higher value
How it was run: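 Steps: yeast strain treated with compound; growth recorded; inhibition calculated relative to cultures given vehicle alone.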

[11] = NCI Yeast Anticancer Drug Screen. Data for the mlh1 strain (AID 171);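 note: 0% = growth of vehicle-treated control cultures of the same strain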; conditions: S. cerevisiae mlh1 strain growth inhibition, stronger effect = higher value
How it was run: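 Yeast screen: mutant strain plus compound, growth scored against vehicle control wells.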

[12] = NCI Yeast Anticancer Drug Screen. Data for the sgs1 strain (AID 173);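 note: 0% = growth of vehicle-only control cultures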; conditions: S. cerevisiae sgs1 mutant, stronger effect = higher value
How it was run: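 Inhibition of yeast growth served as the measure. The mutant strain was treated with each compound, and growth was normalised to cultures receiving vehicle alone.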

[13] = NCI Yeast Anticancer Drug Screen. Data for the mlh1 rad18 strain (AID 175); conditions: S. cerevisiae mlh1 rad18 strain growth inhibition, stronger effect = higher value
How it was run: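 Compound-treated yeast growth, normalised to vehicle controls. Strain bears defined DNA repair mutations.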

[14] = NCI Yeast Anticancer Drug Screen. Data for the rad18 strain (AID 177); conditions: S. cerevisiae rad18 mutant growth inhibition, stronger effect = higher value
How it was run: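 Inhibition values reflect reduced yeast growth compared with vehicle-treated controls, using a strain engineered with a DNA damage repair defect.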

[15] = at 5.0 µM (retest, dose inferred, filed as 0.5)
[16] = at 50.0 µM (retest, dose inferred, filed as 5.0)

Measured: growth inhibition

CC(C)c1ccc(C2NC(=S)NC3=C2c2ccccc2C3=O)cc1 (stereo not given)
active: [4]; at 50.0 µM 86.8% | [7]; at 50.0 µM 78% | [9]; at 33.0 µM 81% | [9]; [16] 87% | [9]; at 50.0 µM 89.7% | [9]; at 100.0 µM 88% | [13]; at 50.0 µM 74.1%
inactive: [1]; at 1.2 µM 16% | [1]; at 3.7 µM 6% | [1]; at 11.0 µM 18% | [1]; at 33.0 µM 17% | [1]; at 100.0 µM 17% | [2]; at 1.2 µM 23% | [2]; at 3.7 µM 21% | [2]; at 11.0 µM 16% | [2]; at 33.0 µM 15% | [2]; at 100.0 µM 3% | [3]; at 1.2 µM 3% | [3]; at 3.7 µM -4% | [3]; at 11.0 µM 7% | [3]; at 33.0 µM 19% | [3]; at 100.0 µM 50% | [4]; at 1.2 µM 24% | [4]; at 3.7 µM 24% | [4]; [15] 22% | [4]; at 11.0 µM 27% | [4]; at 33.0 µM 32% | [4]; [16] 31% | [4]; at 100.0 µM 54% | [5]; at 1.2 µM 17% | [5]; at 3.7 µM 11% | [5]; [15] -8% | [5]; at 11.0 µM -7% | [5]; at 33.0 µM 9% | [5]; [16] -11% | [5]; at 50.0 µM 64.1% | [5]; at 100.0 µM 28% | [6]; at 1.2 µM -8% | [6]; at 3.7 µM -14% | [6]; at 11.0 µM -18% | [6]; at 33.0 µM -20% | [6]; at 100.0 µM 11% | [7]; [15] 43% | [7]; [16] 24% | [8]; at 1.2 µM -9% | [8]; at 3.7 µM -5% | [8]; at 11.0 µM -5% | [8]; at 33.0 µM -8% | [8]; at 100.0 µM 18% | [9]; at 1.2 µM -3% | [9]; at 3.7 µM 4% | [9]; [15] -25% | [9]; at 11.0 µM 27% | [10]; at 1.2 µM 0% | [10]; at 3.7 µM 1% | [10]; at 11.0 µM 14% | [10]; at 33.0 µM 22% | [10]; at 100.0 µM 41% | [11]; at 1.2 µM 10% | [11]; at 3.7 µM -1% | [11]; at 11.0 µM 3% | [11]; at 33.0 µM 26% | [11]; at 100.0 µM 52% | [12]; at 1.2 µM 23% | [12]; at 3.7 µM 12% | [12]; at 11.0 µM 16% | [12]; at 33.0 µM 26% | [12]; at 100.0 µM 43% | [13]; [15] -36% | [13]; [16] 32%

O=C(CSS(=O)(=O)O)c1ccccc1
active: [2]; at 100.0 µM 91% | [9]; [16] 76% | [13]; [16] 89% | [14]; at 33.0 µM 84% | [14]; at 100.0 µM 89%
inactive: [1]; at 1.2 µM 0% | [1]; at 3.7 µM 5% | [1]; at 11.0 µM 2% | [1]; at 33.0 µM 5% | [1]; at 100.0 µM 12% | [2]; at 1.2 µM -4% | [2]; at 3.7 µM -9% | [2]; at 11.0 µM 11% | [2]; at 33.0 µM 67% | [3]; at 1.2 µM -1% | [3]; at 3.7 µM -3% | [3]; at 11.0 µM -1% | [3]; at 33.0 µM 2% | [3]; at 100.0 µM 7% | [4]; at 1.2 µM -1% | [4]; at 3.7 µM -1% | [4]; [15] 6% | [4]; at 11.0 µM 2% | [4]; at 33.0 µM 2% | [4]; [16] 54% | [4]; at 50.0 µM 10.8% | [4]; at 100.0 µM 16% | [5]; at 1.2 µM -4% | [5]; at 3.7 µM -5% | [5]; [15] -15% | [5]; at 11.0 µM 0% | [5]; at 33.0 µM 9% | [5]; [16] -6% | [5]; at 50.0 µM 19.9% | [5]; at 100.0 µM 24% | [6]; at 1.2 µM 2% | [6]; at 3.7 µM 3% | [6]; at 11.0 µM 5% | [6]; at 33.0 µM 9% | [6]; at 100.0 µM 19% | [7]; [15] -9% | [7]; [16] 69% | [7]; at 50.0 µM 35.3% | [8]; at 1.2 µM -5% | [8]; at 3.7 µM -14% | [8]; at 11.0 µM -11% | [8]; at 33.0 µM 2% | [8]; at 100.0 µM 28% | [9]; at 1.2 µM 0% | [9]; at 3.7 µM -5% | [9]; [15] -17% | [9]; at 11.0 µM -1% | [9]; at 33.0 µM 18% | [9]; at 50.0 µM 34.5% | [9]; at 100.0 µM 47% | [10]; at 1.2 µM -2% | [10]; at 3.7 µM -1% | [10]; at 11.0 µM 1% | [10]; at 33.0 µM 6% | [10]; at 100.0 µM 15% | [11]; at 1.2 µM -4% | [11]; at 3.7 µM 1% | [11]; at 11.0 µM 3% | [11]; at 33.0 µM 12% | [11]; at 100.0 µM 24% | [12]; at 1.2 µM 0% | [12]; at 3.7 µM 2% | [12]; at 11.0 µM 13% | [12]; at 33.0 µM 29% | [12]; at 100.0 µM 51% | [13]; [15] 31% | [13]; at 50.0 µM 35% | [14]; at 1.2 µM 5% | [14]; at 3.7 µM 20% | [14]; at 11.0 µM 62%
